Data on 12 molecules can be found in PubChem BioAssay (NCATS).

Records with an inconclusive call do not appear. Values without a mark were called inactive. Calls of active or inactive are those of the source. The call rests on the fitted dose curve; in most records, active means well fitted inhibition curve with a large enough effect; inconclusive means small, poorly fitted or top-dose-only effect; inactive means no such curve, though single readings can be large or run the other way.
On the % scale 0 is the no-effect control and ±100 the full control effect.

The assay deals with Zika virus NS2B-NS3 protease (linked construct). The experiment in a line: Primary screen NINDS Rhodamine qHTS for Zika virus inhibitors (AID 1347160). Further: nearly all actives have a fitted effect of over 55% in size. The following applies: purified NS2B-NS3 protease, Rhodamine110 substrate fluorescence; series mostly up to 57.1 µM; activity change, negative = inhibition: at the top concentration. The gist of the method:
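Aprotinin served as in-plate control. Conditions: 25 nM linked NS2B-NS3, pH 8.0 Tris buffer, titrated compounds, 15 min preincubation and 15 min reaction with 1.5 microM Rhod110 substrate at room temperature.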
Regarding `C=C(C)[C@H]1C[C@@H](O)C(=C)CC[C@@H](O)C(=C)[C@@H](O)C1`, the molecule was called inactive. Regarding `Cc1ccc(Sc2cncc3sc(C(N)=O)cc23)cc1`, the “activity change, negative = inhibition” value is 12.6%. Still for that read-out and setting: to `O=C(/C=C/c1ccc(O)cc1)OCC1=C[C@@H](O)[C@@H]2C=CO[C@@H](O[C@@H]3O[C@H](CO)[C@@H](O)[C@H](O)[C@H]3O)[C@H]12` belongs -21.2% [at 33.1 µM]; to `C/C=C(\C)C(=O)O[C@H]1[C@@H](O[C@]2(COC(=O)CC(C)C)O[C@H](COC(=O)C(C)C)[C@@H](OC(C)=O)[C@@H]2O)O[C@H](COC(C)=O)[C@@H](O)[C@@H]1O`, -18.2% [at 15.1 µM]; to `c1ccc(Nc2nc3c(s2)CCCc2[nH]ncc2-3)nc1`, 8.9%. As for `O=C(NC[C@H](O)CN1CCc2ccccc2C1)c1cc(NC2COC2)ncn1`, the molecule was classed as inactive. As to `CC1=C(CC(=O)O)c2cc(F)ccc2C1=Cc1ccc(S(C)(=O)=O)cc1`, the “activity change, negative = inhibition” value was 19.3%. As for `CC1(C)CC[C@]2(C(=O)O)CC[C@]3(C)C(=CCC4[C@@]5(C)CC[C@H](O[C@@H]6O[C@H](C(=O)O)[C@@H](O)[C@H](O)[C@H]6O)C(C)(CO)C5CC[C@]43C)C2C1` (some centres not stated), the “activity change, negative = inhibition” value is -16.5% [at 15.1 µM]. With `CC1(C)C(=O)C(C)(C)c2cc(C(=O)Nc3ccc(C(=O)O)cc3)ccc21`, the “activity change, negative = inhibition” value was -4.75%. Same read-out and setting: for `COc1ccc2cc(OCC3(C(=O)O)CN(C(=O)c4ccc(F)cc4)C3)ccc2c1` the value was -24.5%; for `COc1cc(C(O)C(CO)Oc2ccc(CCCO[C@@H]3O[C@@H](C)[C@H](O)[C@@H](O)[C@H]3O)cc2OC)ccc1O` (some centres not stated), -23.8% [at 33.1 µM]. The same measure, in the same setting: to `CCc1c(CC(N)=O)c2cc(OCCCP(=O)(O)O)ccc2n1Cc1ccccc1` belongs -23.3%.
